Positions count from the first letter of the chain named. Over roughly 24,000 sequences, “enrichment r” has its median near 0.99; the highest 2% begin near 3.7. The entries come from a sample that favours the highest values as a whole.
T1: UNK ZnF1-3 (human, UniProt Q9C0B0 31-174)
T1 sequence: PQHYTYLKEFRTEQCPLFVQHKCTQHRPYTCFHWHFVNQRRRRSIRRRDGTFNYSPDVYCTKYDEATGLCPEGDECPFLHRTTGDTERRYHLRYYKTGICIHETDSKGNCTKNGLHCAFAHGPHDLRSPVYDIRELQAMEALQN

B1: chr2:217001844:217001845:+_ENSG00000079246_ENST00000392132|hu_hu|hu_hu_hu_mus_False|18_28 (ssRNA)
RNA: GGGAGUUCUACAGUCCGACGAUCACCAACUUGAGGAUUAGAUCUUUUGUCAUAAGCAUAUCGGACGAUGGCGACCAUGUUUAACUCAUCCAAAGCAUGAACGAGAGAGGAAAGUGCAACUGCAGCUGCCUCAUCAUCCUUUGCCAACAGAGGAUUGAGCAUCA
B2: 7301359_7301479_2013_3pUTR_ENSMUSG00000024764_ENSMUST00000025675|mouse|control|control (ssRNA)
RNA: GGGAGUUCUACAGUCCGACGAUCGACACCCAUGACAGGAAAGCAGUGGUACGCCACUGAAAGGCAUCCCAGGGGUGCCAAGACAGUGGCACGAGUGCCUCAUUGAGGCGGUGAGGGGUGGGGCUCGGGAGAACAGGCAAAGGGCAACAGAGGAUUGAGCAUCA
B3: chr12:39756943:39756944:-_ENSG00000139116_ENST00000544797|hu_mus|hu_hu_hu_mus_False|8_28 (ssRNA)
RNA: GGGAGUUCUACAGUCCGACGAUCGGUUUGGCUGUUACCCCCAAGGGAAUCCUGCAAGAGUCUUGUCAGCUUAGAGUCUCUGUAAGGGACAUGGGUGGCUCUCUUGCUCUUGUCUCCCAAGGCGCUGAUUACAUUGCCAAGAGCCAACAGAGGAUUGAGCAUCA
B4: chr13:48835921:48835922:+_ENSG00000136156_ENST00000378565|hu_hu|FALSE|FALSE (ssRNA)
RNA: GGGAGUUCUACAGUCCGACGAUCGAUAUGGGUUAUACAAAUUAGUAACACAAGUUAUUUCUUAAAUUCCAAACAUUUUCUAAAAUAUUAUUACAGCAGAUGCCUAGGAUAUUAAAACAUAAAGGUGGAAAUCAUUCUCUAAAUCAACAGAGGAUUGAGCAUCA
B5: chr11:69466387:69466388:+_ENSG00000110092_ENST00000227507|hu_hu|motif|central (ssRNA)
RNA: GGGAGUUCUACAGUCCGACGAUCACACGUAAAGGAUGGAACCUAAUCCUCUCCCGAGACGCCUCCUUUGUGUUAAUGCCGGUUCUUACAACAGAGAAACAAGUACAUUAAUAUAAAAACGAGUUGAUUAUUGGGGUAUAAAAUCAACAGAGGAUUGAGCAUCA
B6: chr5:128440902:128440903:+_ENSG00000066583_ENST00000173527|hu_mus|hu_hu_hu_mus_True|1_58 (ssRNA)
RNA: GGGAGUUCUACAGUCCGACGAUCUUGAACGGUGCUGCCAAGUCCUUUGGGGUAUUGUUCCGUUAUGAUAACUGGAAUUCCUAAAAUCCGAGCUCCUUGCAACAGUCUCUGUCCCACACUAAUGAUGUCCCCAAAGUACUUGAUCAACAGAGGAUUGAGCAUCA
B7: chr1:109605286:109605287:-_ENSG00000197780_ENST00000461096|hu_mus|hu_hu_hu_mus_True|78_98 (ssRNA)
RNA: GGGAGUUCUACAGUCCGACGAUCAAGUUUCAGAGUAUUCAGUGAUCACCUCUUUAACAAUUGUAAUCCUUAUUAUAAGCUAAGCAGAAUAAUAAUUUAAUACCGUAAGUGAACUACACACAAAGCCUGAACCGCGAAAAUGGUCAACAGAGGAUUGAGCAUCA
B8: chr1:46159212:46159213:+_ENSG00000159596_ENST00000372025|hu_mus|hu_hu_hu_mus_True|58_58 (ssRNA)
RNA: GGGAGUUCUACAGUCCGACGAUCUCUGAUCCCUCCCAAGAAAGCUAGGAAACCGGCUCCAUAAGCCAUCUGAGUGAAAGCUAAUAUGGGGAUAUAAGACUUUGUUAUUACCAUGAGAAGUGGGGGAGCAGUAAAGGGGAUUAACAACAGAGGAUUGAGCAUCA
B9: chr11:69466387:69466388:+_ENSG00000110092_ENST00000227507|hu_hu|FALSE|FALSE (ssRNA)
RNA: B5 RNA with G80U, G81A
B10: chr2:27445747:27445748:+_ENSG00000084774_ENST00000264705|hu_hu|FALSE|FALSE (ssRNA)
RNA: GGGAGUUCUACAGUCCGACGAUCGGAGGCAGGGUCACCAGGCCCAUUACUUAAGAAGAGACCCUCAUACUCUUGGCUGUCUAGUGCAUGGUCCCAGGGUACCACAGUGACCUCAGCCCCACGCUGGCAGAGGCAUCGGAUCUGCAACAGAGGAUUGAGCAUCA
B11: chr9:95013113:95013114:-_ENSG00000196305_ENST00000443024|hu_hu|hu_hu_hu_mus_False|68_88 (ssRNA)
RNA: GGGAGUUCUACAGUCCGACGAUCCUCAGUCAGAAAGGGCGUGUAAGGAGCCAUAAGUCUGCACAGAGAAAGCAGAACACUGAACAGUGUCUCCAGAGCCAUGACACAGUCUUCCACCCCACUCUCACCCUUUAACCUCCUCCUCAACAGAGGAUUGAGCAUCA
B12: 142899929_142900494_654_CDS_ENSMUSG00000031004_ENSMUST00000033310|mouse|control|control (ssRNA)
RNA: GGGAGUUCUACAGUCCGACGAUCAAGGCCCUUGGCAUACACAAAAGAUCUUCUUGAAGCAGUCAUUUUUGAAGCUUUGGUAUCUUGACCUUCCCCAUCAGGGUCAGCACAGAAGCUAUCUCUUGAGGCUCGCCUUGAUGGUUCCAACAGAGGAUUGAGCAUCA
B13: chr6:136509389:136509390:+_ENSMUSG00000030213_ENSMUST00000032335|mus_hu|FALSE|FALSE (ssRNA)
RNA: GGGAGUUCUACAGUCCGACGAUCAAUAUUAUUAUCAGCUUUAUUUUUCUCAUCCAAUGAGUCUUUACUCUGAAUUUGCUCUAAUUUUUCAUCAGCUCCAUUUUUUUCAAGAAAAUCAUCAUCUUUAUUGCUACUUGGUUCUAUCAACAGAGGAUUGAGCAUCA
B14: chr15:57879074:57879075:-_ENSMUSG00000022361_ENSMUST00000070143|mus_hu|FALSE|FALSE (ssRNA)
RNA: GGGAGUUCUACAGUCCGACGAUCCAGCUGUCUGAGUGAGGAAAUCAGCUACAUUGCAGCAUUUUGGAAUUACUAAUAAAGCUAUAGUUAAAAAAUAAAAAGUUUAUAAAAAUGAAAGCAGCAUGCAUAUUCAAGGCUUUUUCACAACAGAGGAUUGAGCAUCA
B15: chr15:57879074:57879075:-_ENSMUSG00000022361_ENSMUST00000070143|mus_hu|motif|central (ssRNA)
RNA: B14 RNA with U82G, A83G
B16: chr12:111890518:111890519:-_ENSG00000204842_ENST00000389154|hu_hu|FALSE|FALSE (ssRNA)
RNA: GGGAGUUCUACAGUCCGACGAUCUUGGAUGUUACAAGAAAUCAACAUAUAUAUUUUAAAAACAAAAUAAAUGAAAUUCUAGUUUUCUGUGCUUCCAGUUGGUAGAAGCAGUAGAAGGGAGGAGGGAAUUUGGCCUUUCGGUUCCAACAGAGGAUUGAGCAUCA
B17: chr12:98991669:98991670:+_ENSG00000075415_ENST00000552981|hu_mus|motif|central (ssRNA)
RNA: GGGAGUUCUACAGUCCGACGAUCGAAUCCAUUAAAUAUGCCUUUGUACUUCUGAGGGUCCACCUGCAUGCGGCACUUUACGGAGUCCAGGGGAACAACAGCAGUGUGUGUCAGCCCACAACUUAAGACCCCACCAAAGCCACACAACAGAGGAUUGAGCAUCA
B18: chr4:115894766:115894767:+_ENSMUSG00000028698_ENSMUST00000030464|mus_hu|mus_mus_mus_hu_True|1_98 (ssRNA)
RNA: GGGAGUUCUACAGUCCGACGAUCUUCCACACGGAAAGUACUUGGGGGUUUUCCAACGGCCAGUACCAGUCCGGCCAAACUACCCGAACAGGGUCCUCCCCCUCUCUCCUACAGAACACAACAAAAUGCCCCCGAACCCCGAACCAACAGAGGAUUGAGCAUCA
B19: chr2:69705335:69705336:+_ENSMUSG00000068882_ENSMUST00000090852|mus_mus|FALSE|FALSE (ssRNA)
RNA: GGGAGUUCUACAGUCCGACGAUCUUGGCCUUUAUCGUCUAGCCAUUCUUUUAUAUCAUCAAGGGUGGCGUCAGUUGGGAAACCUUUAAUAUAAACAGAUCUGUUUUUUACAUCAUUCUUAUACUCAUCCGUCACUUCAGGGAGCAACAGAGGAUUGAGCAUCA
B20: chr13:41369856:41369857:+_ENSMUSG00000091264_ENSMUST00000165561|mus_hu|FALSE|FALSE (ssRNA)
RNA: GGGAGUUCUACAGUCCGACGAUCGCACUUCAUUCUUGUACAAAGCAGGUAACACUAAACAGGAAGGUUGUUUAAUUCACAUCUCUUCUCCCUGGUAAACACUCAGCCCAGAGUUCAGUUGAGACAAACACGGAAACCUGGCAACAACAGAGGAUUGAGCAUCA
B21: chr8:124405102:124405103:-_ENSMUSG00000040010_ENSMUST00000045557|mus_mus|motif|central (ssRNA)
RNA: GGGAGUUCUACAGUCCGACGAUCCCCAAAAAAACAAAAAGCCUCACAAAACAGCAGACCUCUGUACCCCCCCCCCAGUCGGAUGUAACAGGCUAGCCAUUAAUACAAUAGUAAAAGACAUUAUAACCACAGCACUAUCUCAGGCAACAGAGGAUUGAGCAUCA
B22: chr12:48362563:48362564:+_ENSG00000134291_ENST00000256686|hu_hu|hu_hu_hu_mus_False|98_108 (ssRNA)
RNA: GGGAGUUCUACAGUCCGACGAUCUCCGAAGGGUGAAUCAAGCCCCACUUGCGGGGGAAACUGUAAUCACUUUGUAUGGGGAAGGAAAAGAAACGCCAAAAACUUUCCAAAAAGCGGGGGUGGGGUGAGGCGGGAGGGGGAGGUCAACAGAGGAUUGAGCAUCA
B23: chr8:122087627:122087628:-_ENSMUSG00000034189_ENSMUST00000036049|mus_mus|motif|central (ssRNA)
RNA: GGGAGUUCUACAGUCCGACGAUCGCAUUAAAGGCGUGAGCCCCCACGCCCAGCCUGAGGAACAUCUUGAAAGCCAAUACGGUAAUCAGUCACCUGUAAAAGGAAAACAGGUGACUUCUCAAAAAAAAAAAAAAAAGAAAGAAACAACAGAGGAUUGAGCAUCA
B24: chr8:122087627:122087628:-_ENSMUSG00000034189_ENSMUST00000036049|mus_mus|FALSE|FALSE (ssRNA)
RNA: B23 RNA with G80U, G81A
B25: chr1:23884524:23884525:-_ENSG00000117318_ENST00000374561|perfect_dup|FALSE|FALSE (ssRNA)
RNA: GGGAGUUCUACAGUCCGACGAUCUUUAAUAUACAUCGCAUUGUUACAGAAAGUCACCUUCCUGUAAAAAAGGUACAAAACCUAUAUACUCUAUUAUAGAGUUCAUAAAUCAGGGCAACAGAACCUUUCUCCAAGGAGACCAGACAACAGAGGAUUGAGCAUCA

The binders below were run against T1, UNK ZnF1-3 (assay: nsRBNS (natural sequence RNA bind-n-seq); RBNS binding buffer (assumed for nsRBNS): 25 mM Tris pH 7.5, 150 mM KCl, 3 mM MgCl2, 0.01% Triton X-100, 500 ug/ml BSA, 20 U/ml SUPERase-In, 4 C; UNK is unkempt and MSI1 is Musashi-1; names of the RNAs are library labels; protein concentration not given here; high values mean tight binding).

First: B1
Second: B2
The binding signal of the first is higher: 1.42 enrichment R for the first, 1.24 enrichment R for the second.

Going from B3 to B4, the binding signal rises from 0.697 enrichment R to 1.52 enrichment R.

Going from B5 to B6, the binding signal falls from 4.6 enrichment R to 0.681 enrichment R.

Compared with B7, B8 is higher in binding signal: 0.993 enrichment R for the first, 1.4 enrichment R for the second.

First: B9
Second: B10
The binding signal of the first is higher: 5 enrichment R for the first, 1.01 enrichment R for the second.

Going from B11 to B12, the binding signal falls from 1.57 enrichment R to 0.52 enrichment R.

First: B13
Second: B14
The binding signal of the first is lower: 0.334 enrichment R for the first, 7.31 enrichment R for the second.

Going from B15 to B16, the binding signal falls from 6.18 enrichment R to 1.07 enrichment R.

Going from B17 to B18, the binding signal rises from 1.12 enrichment R to 1.29 enrichment R.

First: B19
Second: B20
The binding signal of the first is lower: 1.08 enrichment R for the first, 1.42 enrichment R for the second.

Compared with B21, B22 is lower in binding signal: 2.38 enrichment R for the first, 1.98 enrichment R for the second.

Compared with B23, B24 is higher in binding signal: 4.56 enrichment R for the first, 5.88 enrichment R for the second.

In the case of B25, the binding signal is reported as 0.848 enrichment R.

— PMC12136788
